Reference: PubChem BioAssay AID1508625 (Wald Lab, School of Medicine, Case Western Reserve …, 2021)

Test: small molecules boosting NK-mediated OVCAR3 lysis – imaging, primary NK cells, calcein-AM imaging, primary screen (AID 1508625);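 further: compound given to NK cells 16 h before adding targets at 1.5 to 1 ratio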;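 on z-score: more negative robust z means stronger NK killing of tumor cells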
Details: OVCAR3 lysis by primary NK cells, at 5 µM; z-score: measured here: robust Z-score, single-point normalisation

SMILES	corrected activity, negative = more killing [%]	z-score
Clc1ccc(CSc2ncnc3c2oc2ccccc23)cc1	-4.09	-1.16
O=C(COc1ccccc1F)N1CCc2ccccc2C1	-4.1	-1.68
OCCNCCCOc1ccccc1F	-1.78	-0.566
O=C(Nc1ccc(Cl)cc1)c1ccc(F)c(S(=O)(=O)N2CCOCC2)c1	-4.69	-1.77
COc1cccc(C=Nn2c(C)nnc2C)c1OC	-2.16	-0.942
O=c1cc(O)c2c(n1-c1ccccc1)CCCC2	-7.04	-2.18
COCCCNCCOc1c(Cl)cc(C)cc1Br	-4.25	-1.58
O=C(Nc1nc2ccccc2s1)C(=O)Nc1nc2ccccc2s1	0.998	0.309
Cc1cc(Br)cc2c(N=NC(=O)c3ccccc3)c(O)[nH]c12	-1.64	-0.646
COc1ccccc1CNCc1ccccn1	-2.41	-0.766
CCOCCCNC(=O)c1ccc(N2CCCC2=O)cc1	-4.67	-1.26
CC(=O)Nc1ccc(S(=O)(=O)NCc2ccc(C(=O)O)cc2)cc1	-5.84	-1.58
CC1C(=O)NN=C1C(=O)NN=Cc1cccnc1 (configuration not stated)	-3.57	-1.56
Cc1ccc(NC(=O)CSc2nc3c(cc2C#N)CCCCC3)cc1	2.66	0.825
O=C(c1ccc(Cn2c(=S)[nH]c3cc4c(cc3c2=O)OCO4)cc1)N1CCC(N2CCCCC2)CC1	-3.36	-0.889
O=C(NCCc1ccccc1Cl)C1CC(=O)N(C2CCCCC2)C1 (configuration not stated)	-2.73	-1.04
COc1cc(C(=S)N2CCCCC2)ccc1OC(=O)c1ccc(C)cc1	-4.49	-1.39
CCOc1ccccc1NC(=O)CC1Sc2ccc(C(F)(F)F)cc2NC1=O (configuration not stated)	-3.99	-2.14
O=C1OC(c2cccc(Cl)c2)=NC1=Cc1ccc(Br)o1	-4.19	-1.78
COc1ccc(NC(=O)NCc2ccncc2)cc1	-2.54	-1.41
Cc1oc(-c2cccc(Br)c2)nc1CN1CCC(C(=O)NC(C)CCc2ccccc2)CC1 (configuration not stated)	-7.41	-2
CCCOc1ccc(C(=O)Nc2ccc3oc(-c4ccccc4)nc3c2)cc1	-3.03	-1.07
COc1ccc(-c2csc(Nc3ncccn3)n2)cc1OC	-2.57	-1.15
O=C1NC(=S)N(c2ccc(Cl)cc2)C(=O)C1=Cc1cc(Br)ccc1O	-3.58	-1.85

SMILES	corrected activity, negative = more killing [%]	z-score
COc1ccc(-n2c(=S)[nH]c3cc(C(=O)NCc4ccc(Cl)cc4)ccc3c2=O)cc1	-2.4	-0.763
O=C(Nc1c[nH]c(=O)[nH]c1=O)c1ccc(N2C(=O)C3C4C=CC(C4)C3C2=O)cc1 (configuration not stated)	0.344	0.184
CCCC12CN3CC(C)(CN(C1)C31C(=O)Nc3ccc(Br)cc31)C2=O (configuration not stated)	-2.13	-0.876
O=C(NN=Cc1ccccc1Cl)C(=O)Nc1cccc(C(F)(F)F)c1	-2.13	-0.904
O=C(NC(=S)NN1CCOCC1)c1ccc(Br)cc1	-1.04	-0.33
Cc1onc(-c2ccccc2)c1C(=O)Nc1cccc(Br)c1	-5.57	-1.98
COC(=O)c1ccc(COC(=O)c2ccncc2)cc1	-0.707	-0.393
O=[N+]([O-])c1ccc2[nH]c3c(c2c1)CCCC3NC1Cc2ccccc2C1 (configuration not stated)	0.0593	0.0259
Cc1c(C(=O)Nc2cccc([N+](=O)[O-])c2)sc2ncn(CC(=O)N3CCOCC3)c(=O)c12	-2.14	-0.779
CC1=C(C(=O)OC(C)C(C)(C)C)C(c2ccccc2)NC(=O)N1 (configuration not stated)	-4.55	-1.71
O=C1C(=O)N(Cc2cccnc2)C(c2ccccc2)C1=C(O)c1ccc(F)cc1 (configuration not stated)	-1.93	-0.837
CCCOc1ccc(C(=O)Nc2ccc3nn(-c4ccc(OCC)cc4)nc3c2)cc1	-3.37	-1.2
CCOc1ccc(-c2cc(C(=O)NN=Cc3cccnc3)[nH]n2)cc1	-4.91	-2.15
COc1cc2c(cc1NCc1ccccn1)oc1ccccc12	-2.51	-1.12
O=C(Nc1ccc(Br)cc1)C1CCN(S(=O)(=O)c2cccc3nonc23)CC1	-3.15	-0.893
COc1ccccc1CNC(=O)C(C)Oc1cccc(Cl)c1 (configuration not stated)	-1.41	-0.785
COc1cc(C(=S)N2CCCCC2)cc(OC)c1OC(=O)c1cccc2ccccc12	-9.1	-3.43
CC(C)C(NC(=O)C12CC3CC(CC(C3)C1)C2)C(=O)NC1=NCCS1 (configuration not stated)	1.64	0.711
O=C1CCC(=O)N1c1ccc(NCc2ccc(Cl)cc2)c([N+](=O)[O-])c1	-4.48	-1.63
CCN(CC)C(=O)CSc1nnc(-c2ccccc2)o1	-4.29	-1.86
C#CCN1C(=O)C(O)(CC(=O)c2ccc(OC)c(OC)c2)c2cc(Br)ccc21 (configuration not stated)	-5.04	-1.51
CCOC(=O)c1ccc(CN(Cc2ccc(F)cc2)S(=O)(=O)c2cccc(Cl)c2)cc1	-6.34	-1.71
Cc1cc(Br)c(O)c(C=NCCNC(=O)c2nonc2N)c1	0.42	0.173
NC(=O)c1ccccc1NC(=O)c1ccc(-c2cccc(Cl)c2)o1	-6.51	-1.94

SMILES	corrected activity, negative = more killing [%]	z-score
O=C(NCc1ccccc1)c1ccc2c(=O)n(-c3cc(C(F)(F)F)ccc3Cl)c(=S)[nH]c2c1	-5.46	-1.74
O=C(CSCc1ccccc1F)N1CCc2ccccc21	-9.83	-2.65
CCOC(=O)c1conc1-c1cccs1	-0.622	-0.198
CS(=O)(=O)N(CC(=O)N1CCOCC1)c1ccc2c(c1)OCCO2	-1.8	-1
O=c1c2cn[nH]c2nc(SCc2ccccc2F)n1-c1ccc(Oc2ccccc2)cc1	-0.689	-0.251
O=C(Oc1ccccc1C(=S)N1CCOCC1)c1ccc([N+](=O)[O-])cc1	4.47	1.39
O=[N+]([O-])c1ccc(Nc2ncnc3ccccc23)cc1	-1.89	-1.01
O=C(c1ccc(COCC(F)(F)F)o1)N1CCCCCC1	-2.9	-1.19
Cc1cc(OCCN2CCCCCC2)ccc1[N+](=O)[O-]	-3.28	-1.82
COc1ccc(Nc2ccncc2[N+](=O)[O-])cc1	-5.75	-3.2
O=c1c(=Nc2ccccc2O)c(=O)c2ccccc12	-2.51	-0.945
CCN1C(=O)c2cccc3c(NC(=O)C45CC6CC(CC(C6)C4)C5)ccc1c23	-12.5	-2.63
COC(=O)c1ccc(NC(=O)CN2CCN(CC#N)CC2)cc1	-5.45	-2.05
COC(=O)c1ccc(Sc2ccc(C)cc2)c([N+](=O)[O-])c1	-2.5	-0.675
COc1ccc(OC)c(NC(=O)c2cc3cccc(OC)c3oc2=O)c1	-3.03	-1.31
Cc1ccc2cccnc2c1[N+](=O)[O-]	-3.53	-0.744
CC(C)NCCOCCOc1cccc(Br)c1	-3.24	-1.21
COc1ccc(CNC(=O)CCN2C(=O)C3C4C=CC(CC4)C3C2=O)cc1 (configuration not stated)	-5.25	-1.67
Cc1cc(N2CCN(C(=O)c3cccc(F)c3F)CC2)c(F)cc1[N+](=O)[O-]	-4.4	-1.92
CCCCNCCCOc1cccc(Br)c1	-0.452	-0.168
O=C(c1nn2c(C(F)(F)F)cc(-c3ccco3)nc2c1Br)N1CCCCC1	-4.92	-1.85
O=C1C2C3C=CC(CC3)C2C(=O)N1c1ccccc1[N+](=O)[O-] (configuration not stated)	-2.44	-1.04
COc1ccc(Cn2c(=S)[nH]c3cc(C(=O)N4CCCCC4)ccc3c2=O)cc1	-8.39	-2.67
CCOC(=O)Cc1c(C)nc2cc(-c3ccc(C(C)(C)C)cc3)[nH]n2c1=O	-7.93	-2.37

SMILES	corrected activity, negative = more killing [%]	z-score
CCOC(=O)c1ccc(NC(=O)C(=O)N2CCCC2)cc1	-5.89	-2.55
CC(C)OC(=O)CN1CCCN(S(=O)(=O)c2ccc(F)cc2)CC1	-3.05	-0.969
O=C(COc1ccccc1)NCCSc1nc2ccccc2s1	-4.8	-1.81
COC(=O)C1C(=O)C2=C(CC1C)NC(C)=C(C(=O)OC1CCCC1)C2c1ccccc1OC(C)C (configuration not stated)	-2.11	-0.524
CCOC(=O)Cc1ccc(N(Cc2ccccc2)S(=O)(=O)c2cc(C)ccc2C)cc1	-11.3	-3.06
CCc1ccc(NC(=O)CCNC(=O)Cn2cnc3ccccc3c2=O)cc1	0.879	0.279
COc1cccc(C(=O)N2CCN(CC3CC=CCC3)CC2)c1OC (configuration not stated)	-3.28	-1.46
O=C(NC1CCCCCC1)c1coc(=O)c2ccccc12	-2.46	-0.781
Cc1c(C(=O)NCCc2ccccc2)oc2ccc(S(=O)(=O)N3CCCC3)cc12	-4.9	-1.22
Cc1c(NC(=O)CCCCCN2C(=O)c3ccccc3C2=O)c(=O)n(-c2ccccc2)n1C	-6.57	-2.47
CC1CC(C)CN(C(=O)c2c[nH]c3ccc(S(=O)(=O)N4CCOCC4)cc3c2=O)C1 (configuration not stated)	-2.85	-1.04
N#Cc1c(SCC(=O)c2ccccc2)nsc1SCC(=O)c1ccccc1	-5.48	-2.94
COCCNC(=O)c1cc2cc3ccc(Cl)cc3nc2o1	-3.66	-0.897
CCSc1nnc(NC(=O)CSc2nc3c(c(=O)n2-c2ccccc2OC)SCC3)s1	-4.89	-1.22
Cc1ccc2oc(-c3ccc(NC(=O)c4cccc(F)c4)c(C)c3)nc2c1	-9.28	-3.29
COc1cccc(C2C3=C(CCCC3=O)NC3=C2C(=O)CCC3)c1OC	-3.89	-1.45
Cn1c2ccccc2n2c(SCC(=O)O)nnc12	-4.88	-2.01
COc1ccc(C(N)=NOC(=O)c2cc(Cl)ccc2Cl)cc1	-1.41	-0.786
COc1ccc(C)cc1NC(=O)c1oc(=O)c2ccccc2c1-c1ccccc1	-11.3	-2.78
Cc1cc(C)cc(NS(=O)(=O)c2ccc3[nH]cc(C(=O)NCc4cccs4)c(=O)c3c2)c1	-6.12	-1.5
O=C(Oc1ccccc1C(=S)N1CCOCC1)c1ccc(Br)cc1	-4.68	-1.45
CCCc1sc(N2CCN(C(=O)c3ccccc3)CC2)nc1-c1ccccc1	-5.71	-1.77
COc1ccc(-c2n[nH]c(=S)o2)cc1	-4.44	-1.69
Cc1cc(Cl)ccc1OC(C)C(=O)n1cnc2ccccc21 (configuration not stated)	-1.02	-0.42
